From paper PMC7862700, “An all-to-all approach to the identification of sequence-specific readers for epigenetic DNA modifications on cytosine”

Tests used:
Assay in all cases: DAPPL (digital affinity profiling via proximity ligation, sequencing); 10 mM Tris-HCl pH 7.5, 50 mM NaCl, 1 mM DTT, 4% glycerol, room temperature, 30 min; GST-TFs on glutathione beads, 16-mer random dsDNA library, 0.1% formaldehyde crosslink after washing; high values mean tight binding
[1] = biological target: T1, FEV (Homo sapiens, UniProt Q99581 1-238); conditions: protein: recombinant; tags: N-terminal GST; dsDNA, one strand shown
T1 sequence: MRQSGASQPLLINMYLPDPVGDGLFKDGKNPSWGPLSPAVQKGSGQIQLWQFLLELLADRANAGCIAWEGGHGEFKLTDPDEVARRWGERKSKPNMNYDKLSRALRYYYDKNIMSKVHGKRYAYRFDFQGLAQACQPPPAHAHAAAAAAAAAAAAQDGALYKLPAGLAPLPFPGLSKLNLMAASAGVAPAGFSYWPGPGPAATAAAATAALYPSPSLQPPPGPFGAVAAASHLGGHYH
Procedure, shortened: (§1)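 Human transcription factors carrying a GST fusion were produced in yeast, bound to glutathione beads, tagged with DNA barcodes and pooled together with a tag-only sample. Each pool was held with 200 nmole of a random double-stranded 16-mer DNA library in Tris/NaCl/DTT/glycerol buffer for 30 min at room temperature, then washed, crosslinked in 0.1% formaldehyde, proximity-ligated with BsaI/T4 ligase (1 h, 37 °C), PCR-amplified and sequenced on an Illumina NextSeq500. Binding signal is the read frequency of each hexamer for a given factor divided by its frequency in the tag-only sample.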

[2] = biological target: ETV5 (Homo sapiens, UniProt P41161 1-510); conditions: protein: recombinant; tags: N-terminal GST; dsDNA, one strand shown
Procedure, shortened: as §1

[3] = biological target: T2, SPIC (Homo sapiens, UniProt Q8N5J4 1-248); conditions: protein: recombinant; tags: N-terminal GST; dsDNA, one strand shown
T2 sequence: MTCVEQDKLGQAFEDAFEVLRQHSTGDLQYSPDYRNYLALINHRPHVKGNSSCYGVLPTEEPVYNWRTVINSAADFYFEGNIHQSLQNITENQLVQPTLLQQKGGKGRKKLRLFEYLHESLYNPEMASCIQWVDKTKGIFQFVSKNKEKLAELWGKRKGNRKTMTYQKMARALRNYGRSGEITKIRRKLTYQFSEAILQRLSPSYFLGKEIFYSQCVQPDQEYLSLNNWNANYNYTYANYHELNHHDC
Procedure, shortened: as §1

[4] = biological target: ELF4 (Homo sapiens, UniProt Q99607 1-663); conditions: protein: recombinant; tags: N-terminal GST; dsDNA, one strand shown
Procedure, shortened: as §1

[5] = biological target: T3, ELK4 (Homo sapiens, UniProt P28324-2 1-405); conditions: protein: recombinant; tags: N-terminal GST; dsDNA, one strand shown
T3 sequence: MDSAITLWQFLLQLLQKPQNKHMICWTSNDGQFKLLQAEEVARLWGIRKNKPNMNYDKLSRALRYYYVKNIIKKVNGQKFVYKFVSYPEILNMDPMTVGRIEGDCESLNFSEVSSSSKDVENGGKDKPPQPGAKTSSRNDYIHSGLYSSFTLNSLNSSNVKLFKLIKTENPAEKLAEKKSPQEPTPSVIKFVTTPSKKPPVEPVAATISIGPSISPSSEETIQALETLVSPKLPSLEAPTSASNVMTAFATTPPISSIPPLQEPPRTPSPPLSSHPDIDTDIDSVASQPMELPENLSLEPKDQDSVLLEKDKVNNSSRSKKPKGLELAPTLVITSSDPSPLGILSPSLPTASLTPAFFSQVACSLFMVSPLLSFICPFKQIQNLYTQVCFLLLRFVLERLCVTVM
Procedure, shortened: as §1

[6] = biological target: T4, ETV2 (Homo sapiens, UniProt O00321 1-342); conditions: protein: recombinant; tags: N-terminal GST; dsDNA, one strand shown
T4 sequence: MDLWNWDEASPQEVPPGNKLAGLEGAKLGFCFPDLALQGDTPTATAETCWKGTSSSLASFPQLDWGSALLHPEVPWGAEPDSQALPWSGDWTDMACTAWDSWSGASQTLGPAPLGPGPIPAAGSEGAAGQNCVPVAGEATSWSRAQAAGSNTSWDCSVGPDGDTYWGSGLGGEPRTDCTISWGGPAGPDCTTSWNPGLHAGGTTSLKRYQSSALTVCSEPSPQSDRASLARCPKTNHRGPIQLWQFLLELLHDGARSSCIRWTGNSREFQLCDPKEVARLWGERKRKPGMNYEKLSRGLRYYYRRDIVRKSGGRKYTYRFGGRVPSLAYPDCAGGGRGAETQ
Procedure, shortened: as §1

[7] = biological target: T5, ELF3 (Homo sapiens, UniProt P78545 1-371); conditions: protein: recombinant; tags: N-terminal GST; dsDNA, one strand shown
T5 sequence: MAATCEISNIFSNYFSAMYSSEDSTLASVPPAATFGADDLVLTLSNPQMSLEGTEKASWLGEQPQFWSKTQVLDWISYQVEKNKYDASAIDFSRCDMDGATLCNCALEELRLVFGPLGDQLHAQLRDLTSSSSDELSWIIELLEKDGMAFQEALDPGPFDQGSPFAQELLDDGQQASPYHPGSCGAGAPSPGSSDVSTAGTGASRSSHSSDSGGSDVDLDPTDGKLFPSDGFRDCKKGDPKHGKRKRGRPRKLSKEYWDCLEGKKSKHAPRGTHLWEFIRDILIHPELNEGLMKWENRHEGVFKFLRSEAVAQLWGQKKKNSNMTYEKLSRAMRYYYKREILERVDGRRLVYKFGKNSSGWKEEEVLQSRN
Procedure, shortened: as §1

[8] = biological target: CRX (Homo sapiens, UniProt O43186 1-299); conditions: protein: recombinant; tags: N-terminal GST; dsDNA, one strand shown
Procedure, shortened: as §1

[9] = biological target: ETV1 (Homo sapiens, UniProt P50549 1-477); conditions: protein: recombinant; tags: N-terminal GST; dsDNA, one strand shown
Procedure, shortened: as §1

[10] = biological target: HSF1 (Homo sapiens, UniProt Q00613 1-529); conditions: protein: recombinant; tags: N-terminal GST; chain copies: 3; dsDNA, one strand shown
Procedure, shortened: as §1

Chain of CRX (O43186 whole entry): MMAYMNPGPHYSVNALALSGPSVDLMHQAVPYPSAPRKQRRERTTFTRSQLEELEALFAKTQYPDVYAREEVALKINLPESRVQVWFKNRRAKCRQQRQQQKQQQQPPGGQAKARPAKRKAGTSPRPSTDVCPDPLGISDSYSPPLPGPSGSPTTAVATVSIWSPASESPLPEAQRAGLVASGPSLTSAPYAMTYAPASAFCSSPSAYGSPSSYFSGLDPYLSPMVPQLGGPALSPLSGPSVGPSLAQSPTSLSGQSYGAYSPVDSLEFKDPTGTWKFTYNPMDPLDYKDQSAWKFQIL
Chain of ETV1 (P50549 whole entry): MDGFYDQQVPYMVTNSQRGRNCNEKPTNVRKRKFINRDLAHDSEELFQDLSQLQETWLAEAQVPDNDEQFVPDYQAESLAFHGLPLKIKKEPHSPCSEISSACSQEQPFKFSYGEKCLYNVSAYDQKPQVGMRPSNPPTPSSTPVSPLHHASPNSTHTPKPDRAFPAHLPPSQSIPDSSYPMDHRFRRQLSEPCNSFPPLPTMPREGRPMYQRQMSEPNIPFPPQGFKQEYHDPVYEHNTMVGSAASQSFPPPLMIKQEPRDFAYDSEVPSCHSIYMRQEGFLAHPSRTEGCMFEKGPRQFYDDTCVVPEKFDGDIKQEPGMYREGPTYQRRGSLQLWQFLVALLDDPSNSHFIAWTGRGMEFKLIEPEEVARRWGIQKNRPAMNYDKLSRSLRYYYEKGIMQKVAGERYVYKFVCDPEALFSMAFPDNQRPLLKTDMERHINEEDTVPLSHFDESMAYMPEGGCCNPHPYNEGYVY
Chain of ELF4 (Q99607 whole entry): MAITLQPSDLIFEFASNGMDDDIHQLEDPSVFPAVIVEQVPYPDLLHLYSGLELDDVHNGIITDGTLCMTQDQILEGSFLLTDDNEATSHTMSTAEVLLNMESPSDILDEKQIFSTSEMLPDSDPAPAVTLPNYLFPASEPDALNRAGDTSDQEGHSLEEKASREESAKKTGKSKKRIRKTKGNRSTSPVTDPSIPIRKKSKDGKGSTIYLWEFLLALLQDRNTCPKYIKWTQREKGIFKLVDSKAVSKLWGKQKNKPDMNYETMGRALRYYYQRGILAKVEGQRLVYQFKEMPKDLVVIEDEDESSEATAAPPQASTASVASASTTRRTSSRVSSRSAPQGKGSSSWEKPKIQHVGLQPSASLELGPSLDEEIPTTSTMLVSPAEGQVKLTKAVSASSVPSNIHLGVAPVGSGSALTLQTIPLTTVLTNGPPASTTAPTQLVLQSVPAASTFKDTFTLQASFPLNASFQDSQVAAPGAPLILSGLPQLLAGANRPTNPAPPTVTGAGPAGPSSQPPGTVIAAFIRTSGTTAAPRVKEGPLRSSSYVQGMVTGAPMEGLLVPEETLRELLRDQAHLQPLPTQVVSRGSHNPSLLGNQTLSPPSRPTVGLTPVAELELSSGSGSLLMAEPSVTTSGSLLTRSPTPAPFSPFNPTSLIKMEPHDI
Chain of ETV5 (P41161 whole entry): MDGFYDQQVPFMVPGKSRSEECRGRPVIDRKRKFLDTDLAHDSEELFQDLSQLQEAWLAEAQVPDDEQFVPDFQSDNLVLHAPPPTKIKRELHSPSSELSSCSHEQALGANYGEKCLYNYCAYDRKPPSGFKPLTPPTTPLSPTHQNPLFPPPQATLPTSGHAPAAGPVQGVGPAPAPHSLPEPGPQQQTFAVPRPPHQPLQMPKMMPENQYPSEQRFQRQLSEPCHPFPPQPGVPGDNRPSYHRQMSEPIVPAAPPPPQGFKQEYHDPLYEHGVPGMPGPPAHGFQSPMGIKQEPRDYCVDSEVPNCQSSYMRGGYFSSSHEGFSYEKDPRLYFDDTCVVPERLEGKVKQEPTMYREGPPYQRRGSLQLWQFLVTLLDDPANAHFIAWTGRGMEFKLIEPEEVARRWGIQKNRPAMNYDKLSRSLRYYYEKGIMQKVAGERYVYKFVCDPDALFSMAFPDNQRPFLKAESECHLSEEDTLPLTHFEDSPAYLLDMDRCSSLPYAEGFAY
Chain of HSF1 (Q00613 whole entry): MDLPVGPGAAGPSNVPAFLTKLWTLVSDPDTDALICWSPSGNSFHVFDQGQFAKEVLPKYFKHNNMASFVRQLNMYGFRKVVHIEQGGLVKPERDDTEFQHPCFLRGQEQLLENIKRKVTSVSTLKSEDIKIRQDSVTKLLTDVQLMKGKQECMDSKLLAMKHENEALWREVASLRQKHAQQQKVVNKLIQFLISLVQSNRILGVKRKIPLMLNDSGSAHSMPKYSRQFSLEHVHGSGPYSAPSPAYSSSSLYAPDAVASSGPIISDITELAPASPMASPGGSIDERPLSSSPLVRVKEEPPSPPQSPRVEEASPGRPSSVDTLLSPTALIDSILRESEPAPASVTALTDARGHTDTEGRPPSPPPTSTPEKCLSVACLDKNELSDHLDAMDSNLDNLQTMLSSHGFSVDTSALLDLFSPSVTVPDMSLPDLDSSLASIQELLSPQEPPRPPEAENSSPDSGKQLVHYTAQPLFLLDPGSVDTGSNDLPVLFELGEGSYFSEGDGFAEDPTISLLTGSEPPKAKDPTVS

Row | Sequence | binding signal [1] | binding signal [2] | binding signal [3] | binding signal [4] | binding signal [5] | binding signal [6] | binding signal [7] | binding signal [8] | binding signal [9] | binding signal [10]
1 | ACCACT | 1.35 fold enrichment (6-mer frequency, TF over GST control) | 1.29 fold enrichment (6-mer frequency, TF over GST control) | 1.38 fold enrichment (6-mer frequency, TF over GST control) | 1.31 fold enrichment (6-mer frequency, TF over GST control) | 1.29 fold enrichment (6-mer frequency, TF over GST control) | 1.27 fold enrichment (6-mer frequency, TF over GST control) | 1.23 fold enrichment (6-mer frequency, TF over GST control) | 1.04 fold enrichment (6-mer frequency, TF over GST control) | 1.2 fold enrichment (6-mer frequency, TF over GST control) | 
2 | CTACGT | 1.28 fold enrichment (6-mer frequency, TF over GST control) | 1.09 fold enrichment (6-mer frequency, TF over GST control) | 1.17 fold enrichment (6-mer frequency, TF over GST control) | 1.24 fold enrichment (6-mer frequency, TF over GST control) | 1.24 fold enrichment (6-mer frequency, TF over GST control) | 1.03 fold enrichment (6-mer frequency, TF over GST control) | 1.01 fold enrichment (6-mer frequency, TF over GST control) | 1.01 fold enrichment (6-mer frequency, TF over GST control) | 1.3 fold enrichment (6-mer frequency, TF over GST control) | 
3 | GGCCCT |  | 1.04 fold enrichment (6-mer frequency, TF over GST control) | 1.11 fold enrichment (6-mer frequency, TF over GST control) | 1.06 fold enrichment (6-mer frequency, TF over GST control) | 1.06 fold enrichment (6-mer frequency, TF over GST control) | 1.14 fold enrichment (6-mer frequency, TF over GST control) | 1.11 fold enrichment (6-mer frequency, TF over GST control) |  |  | 
4 | TAGCGG | 1.12 fold enrichment (6-mer frequency, TF over GST control) | 1.13 fold enrichment (6-mer frequency, TF over GST control) | 1.04 fold enrichment (6-mer frequency, TF over GST control) | 1 fold enrichment (6-mer frequency, TF over GST control) | 1.06 fold enrichment (6-mer frequency, TF over GST control) | 1.19 fold enrichment (6-mer frequency, TF over GST control) | 1.02 fold enrichment (6-mer frequency, TF over GST control) | 1.26 fold enrichment (6-mer frequency, TF over GST control) | 1.05 fold enrichment (6-mer frequency, TF over GST control) | 
5 | ACCCCG | 1.25 fold enrichment (6-mer frequency, TF over GST control) | 1.27 fold enrichment (6-mer frequency, TF over GST control) | 1.38 fold enrichment (6-mer frequency, TF over GST control) | 1.33 fold enrichment (6-mer frequency, TF over GST control) | 1.29 fold enrichment (6-mer frequency, TF over GST control) | 1.21 fold enrichment (6-mer frequency, TF over GST control) | 1.22 fold enrichment (6-mer frequency, TF over GST control) | 1.02 fold enrichment (6-mer frequency, TF over GST control) | 1.22 fold enrichment (6-mer frequency, TF over GST control) | 
6 | GATATC | 4.01 fold enrichment (6-mer frequency, TF over GST control) | 1.6 fold enrichment (6-mer frequency, TF over GST control) | 1.41 fold enrichment (6-mer frequency, TF over GST control) | 1.34 fold enrichment (6-mer frequency, TF over GST control) | 1.49 fold enrichment (6-mer frequency, TF over GST control) | 1.51 fold enrichment (6-mer frequency, TF over GST control) | 1.59 fold enrichment (6-mer frequency, TF over GST control) | 1.02 fold enrichment (6-mer frequency, TF over GST control) | 1.51 fold enrichment (6-mer frequency, TF over GST control) | 
7 | TGCATA | 1.13 fold enrichment (6-mer frequency, TF over GST control) | 1.14 fold enrichment (6-mer frequency, TF over GST control) | 1.17 fold enrichment (6-mer frequency, TF over GST control) | 1.2 fold enrichment (6-mer frequency, TF over GST control) | 1.13 fold enrichment (6-mer frequency, TF over GST control) | 1.02 fold enrichment (6-mer frequency, TF over GST control) | 1.03 fold enrichment (6-mer frequency, TF over GST control) | 1.01 fold enrichment (6-mer frequency, TF over GST control) | 1.07 fold enrichment (6-mer frequency, TF over GST control) | 
8 | TACAGG | 1.23 fold enrichment (6-mer frequency, TF over GST control) | 1.24 fold enrichment (6-mer frequency, TF over GST control) | 1.2 fold enrichment (6-mer frequency, TF over GST control) | 1.14 fold enrichment (6-mer frequency, TF over GST control) | 1.26 fold enrichment (6-mer frequency, TF over GST control) | 1.15 fold enrichment (6-mer frequency, TF over GST control) | 1.15 fold enrichment (6-mer frequency, TF over GST control) | 1.08 fold enrichment (6-mer frequency, TF over GST control) | 1.15 fold enrichment (6-mer frequency, TF over GST control) | 
9 | ATACGT | 1.11 fold enrichment (6-mer frequency, TF over GST control) | 1.13 fold enrichment (6-mer frequency, TF over GST control) | 1.09 fold enrichment (6-mer frequency, TF over GST control) | 1.08 fold enrichment (6-mer frequency, TF over GST control) | 1.15 fold enrichment (6-mer frequency, TF over GST control) | 1.04 fold enrichment (6-mer frequency, TF over GST control) | 1.1 fold enrichment (6-mer frequency, TF over GST control) | 1.01 fold enrichment (6-mer frequency, TF over GST control) | 1.13 fold enrichment (6-mer frequency, TF over GST control) | 
10 | GGCATT | 1.04 fold enrichment (6-mer frequency, TF over GST control) | 1.05 fold enrichment (6-mer frequency, TF over GST control) |  |  | 1.08 fold enrichment (6-mer frequency, TF over GST control) | 1.02 fold enrichment (6-mer frequency, TF over GST control) |  | 1.29 fold enrichment (6-mer frequency, TF over GST control) | 1.1 fold enrichment (6-mer frequency, TF over GST control) | 1.12 fold enrichment (6-mer frequency, TF over GST control)
11 | TGTTGA | 1.07 fold enrichment (6-mer frequency, TF over GST control) | 1.07 fold enrichment (6-mer frequency, TF over GST control) | 1.15 fold enrichment (6-mer frequency, TF over GST control) | 1.1 fold enrichment (6-mer frequency, TF over GST control) | 1.16 fold enrichment (6-mer frequency, TF over GST control) | 1.12 fold enrichment (6-mer frequency, TF over GST control) | 1.09 fold enrichment (6-mer frequency, TF over GST control) | 1.02 fold enrichment (6-mer frequency, TF over GST control) | 1.07 fold enrichment (6-mer frequency, TF over GST control) | 
12 | TCACCC | 1.15 fold enrichment (6-mer frequency, TF over GST control) | 1.18 fold enrichment (6-mer frequency, TF over GST control) | 1.13 fold enrichment (6-mer frequency, TF over GST control) | 1.21 fold enrichment (6-mer frequency, TF over GST control) | 1.16 fold enrichment (6-mer frequency, TF over GST control) | 1.01 fold enrichment (6-mer frequency, TF over GST control) | 1.16 fold enrichment (6-mer frequency, TF over GST control) | 1.02 fold enrichment (6-mer frequency, TF over GST control) | 1.18 fold enrichment (6-mer frequency, TF over GST control) | 
13 | TCATGC | 1.14 fold enrichment (6-mer frequency, TF over GST control) | 1.09 fold enrichment (6-mer frequency, TF over GST control) | 1.11 fold enrichment (6-mer frequency, TF over GST control) | 1.18 fold enrichment (6-mer frequency, TF over GST control) | 1.27 fold enrichment (6-mer frequency, TF over GST control) | 1.31 fold enrichment (6-mer frequency, TF over GST control) | 1.18 fold enrichment (6-mer frequency, TF over GST control) | 1.03 fold enrichment (6-mer frequency, TF over GST control) | 1.17 fold enrichment (6-mer frequency, TF over GST control) | 
14 | CCTCGG | 1.07 fold enrichment (6-mer frequency, TF over GST control) | 1.2 fold enrichment (6-mer frequency, TF over GST control) | 1.1 fold enrichment (6-mer frequency, TF over GST control) | 1.25 fold enrichment (6-mer frequency, TF over GST control) | 1.24 fold enrichment (6-mer frequency, TF over GST control) | 1.24 fold enrichment (6-mer frequency, TF over GST control) | 1.3 fold enrichment (6-mer frequency, TF over GST control) | 1.02 fold enrichment (6-mer frequency, TF over GST control) | 1.28 fold enrichment (6-mer frequency, TF over GST control) | 
